The record followed here is PubChem BioAssay (NCI).

What all share (assay): NCI-60 one-dose screen, 48 h (100 = growth as untreated, 0 = no growth, -100 = all killed)
The test system of assay [1] is NCI-H522 lung. The following applies: 10 µM unless noted.
Assay [2] concerns COLO 205 colon. Conditions: 10 µM.
Assay [3] relates to MALME-3M melanoma. The following applies: 10 µM unless noted.
For assay [4], the system named is HCT-15 colon. The following applies: 10 µM.
In assay [5] the test system is SNB-19 CNS. Conditions: 10 µM unless noted.
Assay [6] concerns SK-MEL-5 melanoma. Conditions: 10 µM unless noted.
Assay [7] relates to LOX IMVI melanoma. Conditions: 10 µM unless noted.
Assay [8] has as its system EKVX NSCLC. Conditions: 10 µM unless noted.
The subject of assay [9] is SN12C renal. The following applies: 10 µM unless noted.
Assay [10] relates to TK-10 renal. Conditions: 10 µM unless noted.
Assay [11] deals with CCRF-CEM leukemia. Conditions: 10 µM unless noted.
Assay [12] relates to MOLT-4 leukemia. The following applies: 10 µM.
Assay [13] has as its system SR leukemia. The following applies: 10 µM.
The subject of assay [14] is RPMI-8226 leukemia. Conditions: 10 µM unless noted.
The subject of assay [15] is OVCAR-8 ovarian. The following applies: 10 µM unless noted.
In assay [16] the test system is IGROV1 ovarian. Conditions: 10 µM.
In assay [17] the test system is MDA-MB-435 melanoma. Conditions: 10 µM unless noted.
Assay [18] has as its system HCC-2998 colon. The following applies: 10 µM unless noted.
The subject of assay [19] is HOP-92 NSCLC. The following applies: 10 µM unless noted.

Compounds without any hit were thinned out: in the full panel of roughly 83,000, 20% have a hit.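 96-well plates, one dose, 48 hours. Percent growth reported; active if below 10.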 A number with no mark means an inactive call. Activity calls are given as the source filed them.

For the molecule `CC(C)Nc1ccc(Nc2ccccc2)cc1`, the growth in [1] was 40.8%; in assay [2], 43.6%; in [3] it was 43%; in assay [4] it was 84.3%; in assay [5] it was 33.7%; in assay [6] it was 57.9%. For the same molecule, the growth in [7] is 14.5%; in assay [8], 29.4%; in assay [9], 19.8%; in assay [10] it was 45.2%; in [11], 38.3%; in [12], 43.6%. Also, the growth in assay [13] was 51.2%; in [14] it was 11.5%; in assay [15], 28.1%; in assay [16] it was 27%; in [17], 23%; in [18], 49.6%.
Take `CC(C)CCC1(CCO)C(=O)NC(=S)NC1=O`: the growth in assay [19] was 89.5%; in assay [2], 107%; in assay [4] it was 91.7%; in [5], 105%; in [6], 105%; in assay [7], 104%. The growth in [8] is 105%; in [9], 100%; in assay [10], 114%; in assay [11], 115%; in [13] it was 114%; in assay [15], 101%. In addition, the growth is 116% in assay [16], 104% in assay [17] and 107% in assay [18].
As to `O=c1cc[nH]c(=O)o1`, the growth in assay [19] was 118%; in [2], 104%; in assay [3], 95.2%; in assay [4], 104%; in assay [6], 105%; in assay [7] it was 97.9%. Besides, the growth in assay [9] was 105%; in assay [10], 84.1%; in [12], 97.4%; in [14], 93.1%; in assay [15], 96.6%; in [16], 104%. The values for the growth in assay [17] and in [18] were 111% and 116%, respectively.
For the molecule `O=C(CC1(O)C(=O)Nc2ccc(F)cc21)c1ccc(C(=O)NCC2CCC3(CC2)OOC2(CCCCC2)OO3)cc1` (stereo not given), the growth in [19] is -65.3% (active); in assay [2] it was 33.7%; in assay [3], -35.8% (active); in assay [4] it was 74.1%; in [5] it was 80.2%; in [7], 39.1%. Further, the growth in assay [8] is -29.9% (active); in assay [9] it was 51.4%; in assay [11], -32.1% (active); in assay [12] it was 22.5%; in assay [13] it was -43.2% (active); in assay [14], 12.7%. Also, the results for the growth in [16], in assay [17] and in assay [18] were 3.82% (active), 63.8% and 113%, respectively.
For `CO[C@@H]([CH2][Hg][S]C#N)[C@@H]([CH2][Hg][S]C#N)OC`, the growth in assay [19] was 76.2%; in assay [2] it was 66.2%; in [3], 104%; in [5], 100%; in assay [6], 107%; in assay [8], 112%. Further, the growth in assay [9] was 98.2%; in assay [10], 133%; in assay [11], 42.5%; in [12] it was 101%; in [13], 66.5%; in assay [14], 94.6%. The growth in assay [17] was 98.7%.
As for `ClCCN(CCCl)c1nc(Cl)c(C2CC(c3ccc(Cl)cc3)=NN2c2cc(Cl)cc(Cl)c2)s1` (stereo not given), the growth in assay [1] was 80%; in assay [2], 105%; in assay [3], 107%; in assay [4] it was 105%; in assay [5], 88.1%; in [6], 115%. In addition, the growth in assay [7] is 106%; in assay [8] it was 102%; in assay [9], 92%; in assay [10] it was 109%; in assay [11], 99.7%; in [12] it was 95%. In addition, the growth in assay [13] is 93.1%; in [16] it was 102%; in assay [17] it was 103%; in [18], 109%.
On to `COc1cc(C2(C#N)CCN(C)CC2)cc(OC)c1OC`, for which the growth in assay [19] is 100%; in [2], 107%; in [3], 113%; in assay [5], 102%; in [6] it was 107%; in assay [8] it was 112%. For the same molecule, the growth in assay [9] was 103%; in [10], 108%; in assay [11] it was 116%; in assay [12] it was 83.3%; in [13] it was 91.2%; in [14] it was 106%. The growth in assay [16] is 109%; in assay [17], 103%.
Consider `NC(=O)SCC(=O)Nc1ccc([As](=O)(O)O)cc1`, for which the growth in [1] is -9.01% (active); in assay [2], 75.6%; in assay [3], 122%; in assay [4], 81.5%; in [5], 92.8%; in assay [6], 102%. In addition, the growth in assay [7] was 68.8%; in assay [8] it was 111%; in assay [10] it was 105%; in assay [11] it was 59.3%; in [12] it was 86.1%; in [13], 100%. Also, the growth was 84% in assay [14]; 83.4% in assay [15]; 65.5% in assay [16]; 98.5% in [17]; 82% in [18].
As to `O=[N+]([O-])c1cccc([As]=[As]c2cccc([N+](=O)[O-])c2)c1` (stereo not given), the growth is -99.3% (active) in assay [19]; -81.2% (active) in assay [2]; -89.1% (active) in assay [3]; -83.5% (active) in assay [4]; -98.6% (active) in assay [5]; -100% (active) in assay [6]. The growth was -55.4% (active) in assay [7]; -96% (active) in assay [9]; -98.4% (active) in assay [10]; -37.4% (active) in assay [12]; -32% (active) in assay [13]; -39.3% (active) in assay [14]. Also, the growth was -57.8% (active) in assay [16], -91.5% (active) in assay [17] and -90.6% (active) in assay [18].
As for `O=C(O)c1cccc(CCl)c1`, the growth in assay [19] was 84.3%; in assay [2], 106%; in assay [3], 110%; in assay [4], 93%; in assay [5], 114%; in [6] it was 113%. In addition, the growth in [7] is 95.8%; in [9], 107%; in assay [10] it was 97.5%; in assay [12], 93.2%; in [13], 89.5%; in assay [14], 105%. Moreover, the growth in assay [15] is 96.5%.
